Assay outcomes (PubChem)
Most compounds without a hit are left out; they make up all but 2.6% or so of the library.
KKLEB cytotox = CF airway cell cytotoxicity counter-screen. KKLEB CF airway cells viability, ATPlite luminescence, overnight; hits give low values; cells stimulated with P. aeruginosa culture filtrate. activity change (cytotoxicity), % at 5 µM. 0.36% of 360,000 active. AID 602141;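 active means corrected activity change at or below -50% at 5 µM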
HIF-2a inh = blocks HIF-2a reporter activity | AID 624352 | 786-0 RCC cells HIF-2a reporter, luciferase luminescence, overnight | 0.72% of 360,000 active | inhibition, % at 18.8 µM;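 active means inhibition of the luminescence signal of 40% or more relative to plate controls, in a single-dose primary screen at 18.75 µM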
Peg3 promoter = Peg3 promoter activity inhibition | HeLa PEG-Prom luciferase reporter, luminescence, overnight | inhibition, % at 20 µM | 1.7% of 360,000 active | AID 588405;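 active means inhibition of at least 50% at 20 µM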
Shn3 3UTR inh = reduces Shn3 3'UTR luciferase signal in osteoblasts | Clone20 osteoblast Shn3 3'UTR firefly luciferase, 24 h | inhibition, % at 12.5 µM | 0.52% of 360,000 active | AID 588674;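 active means mean inhibition of at least 75% with every replicate also reaching 75%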
CF NFkB inh = inhibitors of cystic fibrosis induced NF-kB. KKLEB NF-kB-GFP reporter, PAF-induced, GFP fluorescence overnight. inhibition, % at 5 µM. 0.86% of 360,000 active. AID 588850;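 active means at least 50% inhibition at 5 µM, scaled per plate between neutral and stimulator controls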;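 further: PAF is a Pseudomonas aeruginosa culture filtrate used as stimulus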
Mdm2 MdmX conf = Mdm2/MdmX (human) interaction inhibition, confirmed; SaOS-2 split-luciferase Mdm2/MdmX complementation, luminescence; inhibition, % at 8 µM; AID 504601; 99% of 740 active; shares compounds with HIF-2a inh;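 active means mean inhibition of the luminescence signal across two replicates at or above 26 percent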
Target sequence (O15151 whole entry, looked up): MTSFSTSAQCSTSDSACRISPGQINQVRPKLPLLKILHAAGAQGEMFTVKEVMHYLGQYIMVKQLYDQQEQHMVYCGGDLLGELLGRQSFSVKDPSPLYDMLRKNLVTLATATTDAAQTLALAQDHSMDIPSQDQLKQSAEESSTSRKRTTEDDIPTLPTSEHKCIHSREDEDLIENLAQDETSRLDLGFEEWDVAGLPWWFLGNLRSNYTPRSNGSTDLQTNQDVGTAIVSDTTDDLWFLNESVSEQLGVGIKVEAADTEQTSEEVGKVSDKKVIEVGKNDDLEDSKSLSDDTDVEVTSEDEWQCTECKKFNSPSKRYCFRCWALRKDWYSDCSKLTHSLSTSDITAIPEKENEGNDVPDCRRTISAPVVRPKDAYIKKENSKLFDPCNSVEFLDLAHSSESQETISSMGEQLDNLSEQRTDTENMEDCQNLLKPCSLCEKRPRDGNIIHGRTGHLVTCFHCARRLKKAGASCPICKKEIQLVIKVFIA
Target sequence (Q00987 whole entry, looked up): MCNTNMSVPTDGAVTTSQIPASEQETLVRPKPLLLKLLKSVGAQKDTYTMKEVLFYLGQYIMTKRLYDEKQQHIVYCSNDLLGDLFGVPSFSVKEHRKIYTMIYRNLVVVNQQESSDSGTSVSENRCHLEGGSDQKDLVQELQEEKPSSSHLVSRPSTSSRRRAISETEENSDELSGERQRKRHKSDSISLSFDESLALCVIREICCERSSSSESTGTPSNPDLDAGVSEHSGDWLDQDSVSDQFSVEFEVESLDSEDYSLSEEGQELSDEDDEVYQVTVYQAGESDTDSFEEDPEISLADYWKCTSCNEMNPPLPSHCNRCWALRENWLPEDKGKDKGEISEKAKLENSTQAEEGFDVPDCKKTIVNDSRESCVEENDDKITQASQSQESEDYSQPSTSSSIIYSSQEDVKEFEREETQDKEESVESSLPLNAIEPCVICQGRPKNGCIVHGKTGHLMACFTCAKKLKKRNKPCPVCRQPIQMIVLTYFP
HIF-2a inh conf = HIF-2a inhibition, single concentration confirmation. shares compounds with HIF-2a inh. 786-0 RCC cells, HIF-2a luciferase reporter luminescence, overnight. inhibition, % at 18.8 µM. 56% of 1,800 active. AID 651580;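 active means mean inhibition across four replicates of at least 40 percent at the single tested concentration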
HIF-1a counter = counter-screen for HIF-2a inhibitors: HIF-1a inhibition in MiaPaCa-2 cells | AID 651589 | MiaPaCa-2 HIF-1a luciferase reporter, desferoxamine, overnight | shares compounds with HIF-2a inh | inhibition, % at 18.8 µM | 72% of 1,800 active;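 active means mean inhibition of the reporter signal across four replicates at the single tested dose of 50% or more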
Of the large screens only hits and unclear results are named; the others gave an inactive call (follow-up assays come after a bar, where shown).

Cc1ccc(-c2cn(-c3ccccc3)c(SCC(=O)NC3CCS(=O)(=O)C3)n2)cc1C (stereo unspecified)	none
Cc1nnc(SC(=O)N2c3ccccc3Sc3ccccc32)s1	KKLEB cytotox -58, Peg3 promoter 99, CF NFkB inh 69 | Mdm2 MdmX conf 103
CC(C)COc1ccc(C(=S)N2CCCC2)cc1	HIF-2a inh 57.4 | HIF-2a inh conf 57.5 | HIF-1a counter inactive
CC(=O)c1ccc(S(=O)(=O)N2CCN(CC(=O)Nc3ccc(Cl)c([N+](=O)[O-])c3)CC2)cc1	none
N#CCCN1CCN(C2=NC(=O)/C(=C\c3cccs3)S2)CC1	none
CC(C)C[C@H](NC(=O)c1nc[nH]c1C(=O)NCCCCCNC(=O)OC(C)(C)C)C(=O)OCc1ccccc1	none
CCC(C)(C)c1ccc(OCCCC[n+]2cccc(C)c2C)c(C(C)(C)CC)c1	HIF-2a inh 88, Peg3 promoter 107 (no result: Shn3 3UTR inh) | Mdm2 MdmX conf 103 | HIF-2a inh conf 77 | HIF-1a counter 107
COCCCNC(=O)C[C@H]1C[C@H](C(=O)N2CCCCC2)[C@@]2(C)c3[nH]c4cc(-c5ccco5)ccc4c3CCN2C1=O	none
Cc1nnc(SCC(=O)NC23CC4CC(CC(C4)C2)C3)n(N)c1=O	HIF-2a inh 68 | HIF-2a inh conf inactive | HIF-1a counter inactive
COc1cc(C=C2C(=O)C=CC2=O)ccc1O	HIF-2a inh 84 (no result: KKLEB cytotox, Peg3 promoter, Shn3 3UTR inh, CF NFkB inh) | HIF-2a inh conf 99 | HIF-1a counter 95
CCc1ccc(-c2nc(CSCC(=O)NCCCN3CCCC3=O)c(C)o2)cc1	HIF-2a inh 45 | HIF-2a inh conf inactive | HIF-1a counter inactive
CCN(CC)c1ccc(NC(=O)CCCCC(=O)Nc2ccc(N(CC)CC)cc2)cc1	HIF-2a inh 65 | HIF-2a inh conf 66 | HIF-1a counter inactive
Cc1c(C(=O)c2ccc(Cl)c(Cl)c2)cnc2cc3c(cc12)OCO3	none
CCCNC(=O)OC1CC2CC1[C@H]1CCCCN1C2=O (stereo partly specified)	none (no result: KKLEB cytotox, Peg3 promoter, Shn3 3UTR inh, CF NFkB inh)
O=[N+]([O-])c1ccc(O)c2ncccc12	none
Cn1c(=O)c2ncn(CC(=O)NCCOc3ccccc3)c2n(C)c1=O	none
C=CS(=O)(=O)c1ccc(Oc2ccc(S(=O)(=O)C=C)cc2)cc1	KKLEB cytotox -56, HIF-2a inh 90, Peg3 promoter 107, Shn3 3UTR inh 96, CF NFkB inh 99 | HIF-2a inh conf 90 | HIF-1a counter 106
CCOC(=O)c1cc(C#N)c(SC)nc1C	none
CCc1ccc2oc(=O)cc(CN3CCOCC3)c2c1	HIF-2a inh 46 | HIF-2a inh conf inactive | HIF-1a counter inactive
CC(=O)Nc1ccc(Nc2nc(-c3sc(C)nc3C)cs2)cc1	none
CCOc1ccccc1N(CC(=O)NCCc1ccc(OC)cc1)S(=O)(=O)c1ccc(C)cc1	none
O=C(O)CN1C(=O)/C(=C\c2cc(Br)ccc2OCc2ccccc2Cl)SC1=S	none
Cc1nc2cc(-c3ccc(Cl)cc3)nn2c(C)c1CCC(=O)NCc1ccco1	HIF-2a inh 81 | HIF-2a inh conf 87 | HIF-1a counter inactive
CN(C)c1ccc(/C=N/NC(=S)NCc2ccco2)cc1	none
COc1ccc(C(=O)CSc2nnc(CN3CCCCC3)n2-c2ccc(Cl)cc2)cc1OC	none
Cn1cncc1C#Cc1c(C=O)[nH]c2ccccc12	HIF-2a inh 43 | HIF-2a inh conf inactive | HIF-1a counter 88
O=C(CCl)N(Cc1ccccc1)c1ccccc1	CF NFkB inh 70 | Mdm2 MdmX conf 103
COc1ccc(/C=C2\SC(=O)N(CCNC(=O)Cn3[nH]c(=O)c4ccccc4c3=O)C2=O)cc1	HIF-2a inh 44.6 | HIF-2a inh conf 77.2 | HIF-1a counter inactive
O=[N+]([O-])c1cc(F)c2cccnc2c1O	none
COc1ccc(CNC(=O)COC(=O)CCCOc2ccc(Cl)cc2Cl)cc1	HIF-2a inh 43 | HIF-2a inh conf inactive | HIF-1a counter inactive
COc1ccc(/C=C2\SC(=O)N(CCCC(=O)Nc3ccc(C(=O)O)cc3)C2=O)cc1	HIF-2a inh 84.5 | HIF-2a inh conf 97.0 | HIF-1a counter 90.6
COc1ccc(CNC(=O)Cn2cnc3c(=O)n(C)c(=O)n(C)c32)cc1	HIF-2a inh 42 | HIF-2a inh conf inactive | HIF-1a counter inactive
Cc1ccc(NC(=O)/C=C/c2ccc([N+](=O)[O-])s2)cc1	none
O=C(Cn1ncc(Cl)c(Cl)c1=O)NCC1CCCCC1	KKLEB cytotox -73, HIF-2a inh 97, Peg3 promoter 108, CF NFkB inh 95 | HIF-2a inh conf 91 | HIF-1a counter 105
CC(=O)Nc1ccc(S(=O)(=O)O)c(OC(C)=O)c1	none
O=C(NCc1ccccc1Cl)C(=O)NCC1OCCN1S(=O)(=O)c1cccs1 (stereo unspecified)	none
COC(=O)C(=Cc1ccc(OCc2ccc([N+](=O)[O-])cc2)c(OC)c1)C(=O)OC	HIF-2a inh 81 | HIF-2a inh conf 82 | HIF-1a counter 101
C/C(=N/N1CCN(c2ccccn2)CC1)c1cccc([N+](=O)[O-])c1	none
NS(=O)(=O)c1ccc(CCN2C(=O)/C(=C\c3ccc(Cl)cc3)SC2=S)cc1	HIF-2a inh 41.7, Peg3 promoter 82.9 | Mdm2 MdmX conf 103.0
O=C(Nc1ccc(Cl)cc1Cl)c1cccc(N2C(=O)C=CC2=O)c1	HIF-2a inh 44, Peg3 promoter 108 | HIF-2a inh conf 80 | HIF-1a counter inactive
CCCc1ccc(-c2ccc(/C=C/C(=O)O)cc2)nc1	HIF-2a inh 87.2 | HIF-2a inh conf 89.2 | HIF-1a counter 90.8
Cc1ccccc1OCC(=O)N1CCCCCCC1	none
O=C(CCCSc1nc2ccccc2s1)NC1=NCCS1	HIF-2a inh 72 | HIF-2a inh conf 85 | HIF-1a counter inactive
CN(C)CCCNC(=O)c1ccccn1	none
Cc1ccc(N(CC(=O)NCCc2ccc(F)cc2)S(=O)(=O)c2ccc(Cl)c([N+](=O)[O-])c2)c(C)c1	HIF-2a inh 92, Peg3 promoter 104 | HIF-2a inh conf inactive | HIF-1a counter 108
CCn1c(SCc2cccc(OC)c2)nc2ccccc2c1=O	none
Cc1ccc(OCCn2cc(C(=S)N3CCCC3)c3ccccc32)cc1C	none | Mdm2 MdmX conf 100
CN(C)CCCNC(=O)C[C@H]1C[C@H](C(=O)N2CCCCC2)[C@@]2(CCc3ccccc3)c3[nH]c4ccc(Cl)cc4c3CCN2C1=O	HIF-2a inh 81, Peg3 promoter 95 | Mdm2 MdmX conf 103 | HIF-2a inh conf inactive | HIF-1a counter 103
CCS(=O)(=O)N1CCC(C(=O)Nc2cc(C)ccc2O)CC1	none
COc1ccc(Nc2c3c(nc4ccccc24)CCC3)c(OC)c1	none
COc1cc(-c2cc(C(=O)Nc3cc(S(=O)(=O)N4CCOCC4)ccc3O)c3ccccc3n2)cc(OC)c1OC	none
